Each structure is given as a SMILES string. Active and inactive are the calls of the source. The calls were made as follows: active = hit-call score of the fitted dose curve at least 0.9, where 1 is the maximum; inactive = score below 0.9.

Read-out in the experiment: TIMP metallopeptidase inhibitor 1 (TIMP1), TIMP1 (gene 7076)
Description: BSK_hDFCGF_TIMP1: BioMAP Diversity Plus: hDFCGF Assay for TIMP metallopeptidase inhibitor 1 (TIMP1) Biomarker Activity (AID 2283062). To be noted: primary human foreskin fibroblasts; actives raise or lower the signal. Summed up:
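TIMP-1 measured by ELISA 24 h after chemical dosing of primary human skin fibroblasts, with gain or loss fitted relative to DMSO. Parallel SRB staining (560 nm) monitored overt cytotoxicity.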
Take `CCN(CC)C(=S)SSC(=S)N(CC)CC`: the AC50 (usually the midpoint of the concentration-response curve, whichever way the signal moves) is 2.03 µM (active).

As to `OCCC(F)(F)C(F)(F)C(F)(F)C(F)(F)F`, the outcome was inactive.

`CCCCN1C(=O)[C@@H]([C@H](O)C2CCCCC2)NC(=O)C12CCN(Cc1ccc(Oc3ccc(C(=O)O)cc3)cc1)CC2`: the result was inactive.

In the case of `CC(C)c1nnc2ccc(-c3ocnc3-c3cc(F)ccc3F)cn12`, the outcome was inactive.

As to `FC(F)=C(F)C(F)(F)C(F)(F)C(F)(F)C(F)(F)C(F)(F)C(F)(F)F`, the outcome was inactive.

In the case of `Cc1ccc(S(=O)(=O)NC(=O)NN2CCCCCC2)cc1`, the result was inactive.

`CCCCCCOC(=O)CC(CC(=O)OCCCCCC)(OC(=O)CCC)C(=O)OCCCCCC`: the result was inactive.

Consider `c1ccc2ncccc2c1`, for which the result was inactive.

Consider `OC[C@H]1O[C@@](CO)(O[C@H]2O[C@H](CO)[C@@H](O)[C@H](O)[C@H]2O)[C@@H](O)[C@@H]1O`, for which the outcome was inactive.

As to `C[C@@H](Oc1ccc(CNC(=O)c2cccnc2Oc2ccc3c(c2)OCO3)c(F)c1)C(=O)O`, the outcome was inactive.

As for `Nc1ccn([C@@H]2O[C@H](CO)[C@@H](O)[C@@H]2O)c(=O)n1`, the outcome was inactive.

Take `O=c1[nH]cnc2c1ncn2[C@H]1CC[C@@H](CO)O1`: the result was inactive.

Turning to `O=C(O)c1cccc(C(=O)O)c1`, the result was inactive.

As to `CCOC(N)=O`, the outcome was inactive.

For the origin of these results see PubChem BioAssay (EPA / NIEHS).
